Results as given in PubChem BioAssay AID1159580 (chemical genetic matrix, 2015).
Values joined by “and” are separate entries in the source; they are usually repeats but may differ in a detail not shown here. Equal values may be shown once. Among all 5,500 compounds or so, about 2,000 (36%) were called active. Roughly 18% stayed inconclusive and do not appear here. Cut-off read from the data, not from the text of the source: active = normalized growth mostly below about 0.91 (no sharp cut-off); inconclusive = no clear call, values can overlap the other calls; inactive = mostly above about 0.92. The list shows a part of the results.

Assay: chemical genetic growth profiling, strain panel (AID 1159580);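 note: tested at 20 µM; growth read once vehicle control cultures reached saturation at 30 °C; 1 = growth at the plate median or of vehicle wells; lower values mean less growth of the strain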
Details: S. cerevisiae deletion strains, growth OD

Measured: normalized growth

CC12CCC(CC1)C(C)(C)O2
inactive: locus YAL013W, strain DEP1, active compounds read low 1 | locus YAL021C, strain ccr4, active compounds read low 0.963 | locus YAL026C, strain drs2, active compounds read low 0.973 | locus YAL030W, strain snc1, active compounds read low 0.998 | locus YBL061C, strain skt5, active compounds read low 0.967 | locus YBR009C, strain hhf1, active compounds read low 0.994 | locus YBR021W, strain FUR4, active compounds read low 1.02 | locus YBR023C, strain chs3, active compounds read low 0.974 | locus YBR171W, strain sec66, active compounds read low 0.966 | locus YBR229C, strain ROT2, active compounds read low 1 | locus YBR231C, strain swc5, active compounds read low 1.02 | locus YBR279W, strain paf1, active compounds read low 0.988 | locus YCL011C, strain gbp2, active compounds read low 0.974 | locus YCL016C, strain dcc1, active compounds read low 0.986 | locus YCL029C, strain bik1, active compounds read low 1.01 | locus YCL061C, strain MRC1, active compounds read low 0.968 | locus YCL069W, strain vba3, active compounds read low 0.977 | locus YCR088W, strain abp1, active compounds read low 0.985 | locus YDL005C, strain med2, active compounds read low 0.975 | locus YDL035C, strain GPR1, active compounds read low 0.999 | locus YDL040C, strain nat1, active compounds read low 0.997 | locus YDL074C, strain BRE1, active compounds read low 1.02 | locus YDL101C, strain DUN1, active compounds read low 1 | locus YDL185W, strain tfp1, active compounds read low 1.01 | locus YDL192W, strain arf1, active compounds read low 1.02 | locus YDR001C, strain nth1, active compounds read low 0.995 | locus YDR069C, strain doa4, active compounds read low 0.966 | locus YDR101C, strain arx1, active compounds read low 0.996 | locus YDR137W, strain rgp1, active compounds read low 1.04 | locus YDR150W, strain NUM1, active compounds read low 1 | locus YDR159W, strain sac3, active compounds read low 1.01 | locus YDR162C, strain NBP2, active compounds read low 0.978 | locus YDR195W, strain ref2 0.982 | locus YDR297W, strain sur2, active compounds read low 0.985 | locus YDR318W, strain mcm21, active compounds read low 1.02 | locus YDR334W, strain swr1, active compounds read low 0.974 | locus YDR335W, strain msn5, active compounds read low 0.985 | locus YDR388W, active compounds read low 1.02 | locus YDR392W, strain spt3, active compounds read low 0.935 | locus YDR502C, strain sam2, active compounds read low 1.01 | locus YEL003W, strain gim4, active compounds read low 0.989 | locus YEL037C, strain rad23, active compounds read low 0.97 | locus YEL061C, strain CIN8 (second series), active compounds read low 0.98 | locus YEL061C, strain CIN8, active compounds read low 1 | locus YER015W, strain faa2, active compounds read low 0.979 | locus YER016W, strain bim1, active compounds read low 0.992 | locus YER110C, active compounds read low 1.02 | locus YER111C, strain swi4, active compounds read low 0.97 | locus YER155C, strain BEM2 (second series), active compounds read low 0.977 | locus YER155C, strain BEM2, active compounds read low 1.01 | locus YER167W, strain BCK2, active compounds read low 1 | locus YFR010W, strain ubp6, active compounds read low 0.967 | locus YGL078C, strain dbp3, active compounds read low 1.03 | locus YGL086W, strain mad1, active compounds read low 0.986 | locus YGL167C, strain pmr1, active compounds read low 0.979 | locus YGL173C, strain kem1, active compounds read low 0.971 | locus YGL227W, strain vid30, active compounds read low 0.986 | locus YGL240W, strain doc1, active compounds read low 0.997 | locus YGL248W, strain PDE1, active compounds read low 1.01 | locus YGL253W, strain hxk2, active compounds read low 0.963 | locus YGR078C, strain PAC10, active compounds read low 1 | locus YGR135W, strain pre9, active compounds read low 1.06 | locus YGR229C, strain SMI1, active compounds read low 0.999 | locus YGR252W, strain gcn5, active compounds read low 1.04 | locus YHR013C, strain ard1, active compounds read low 0.967 | locus YHR027C, strain rpn1, active compounds read low 0.984 | locus YHR030C, strain SLT2, active compounds read low 1.01 and 0.978 | locus YHR079C, strain IRE1 (second series), active compounds read low 1.01 | locus YHR079C, strain IRE1, active compounds read low 0.993 | locus YHR094C, strain hxt1, active compounds read low 1.02 | locus YHR129C, strain ARP1, active compounds read low 1.01 | locus YHR142W, strain chs7, active compounds read low 0.979 | locus YHR200W, strain rpn10, active compounds read low 1.01 | locus YIL066C, strain RNR3, active compounds read low 0.998 | locus YIL073C, strain SPO22, active compounds read low 1 | locus YIL125W, strain kgd1, active compounds read low 1.02 | locus YIR030C, strain dcg1, active compounds read low 1.03 | locus YJL092W, strain hpr5, active compounds read low 0.954 | locus YJL095W, strain BCK1 (second series), active compounds read low 0.97 | locus YJL095W, strain BCK1, active compounds read low 1.03 and 0.991 | locus YJL115W, strain asf1, active compounds read low 0.982 | locus YJL129C, strain trk1, active compounds read low 0.966 | locus YJL134W, strain LCB3, active compounds read low 1 | locus YJL154C, strain vps35, active compounds read low 0.984 | locus YJL164C, strain tpk1, active compounds read low 0.988 | locus YJL166W, strain qcr8, active compounds read low 0.996 | locus YJL168C, strain set2, active compounds read low 1.04
